Reference: PubChem BioAssay (Tox21)
Values joined by “and” are separate entries in the source; they are usually repeats but may differ in a detail not shown here. Identical values can stand only once. Results filed as inconclusive are left out. Some compounds were tested as several samples or in several runs, with calls that do not always agree. Active and inactive are the calls of the source. Unless noted, calls come from the whole dose curve; as a rule, active = well fitted curve in the direction sought with a large enough effect in the repeat runs; inconclusive = weak or mixed curves; inactive = no such curve, though single readings can be large; an effect the other way counts as inactive or inconclusive.

Columns and labels:
[1] = qHTS assay to test for compound auto fluorescence at 535 nm (green) in HEK293 cells (AID 720680)
[2] = qHTS assay to test for compound auto fluorescence at 460 nm (blue) in HEK293 cell free culture (AID 720681)
Procedure, shortened: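 Test compounds were pinned into cell-free culture medium (DMEM with 10% FBS) and fluorescence was read directly at Ex/Em 405/460 nm. Signals were expressed as fluorescence equivalents of triamterene, with DMSO vehicle as control.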

[3] = qHTS assay to test for compound auto fluorescence at 535 nm (green) in HEK293 cell free culture (AID 720682)
Procedure, shortened: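 Steps: dispense DMEM/10% FBS into empty wells; pin in compound or DMSO; measure fluorescence at 485/535 nm. Values are fluorescein equivalents.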

[4] = qHTS assay to test for compound auto fluorescence at 590 nm (red) in HEK293 cell free culture (AID 720683)
Procedure, shortened: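 Tox21 10K library compounds were pinned into cell-free DMEM with 10% FBS and fluorescence was read at excitation 540 nm. Activity is expressed as Rose Bengal sodium equivalency.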

[5] = qHTS assay to test for compound auto fluorescence at 590 nm (red) in HepG2 cell free culture (AID 720684)
Procedure, shortened: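 Ex 540 / Em 590 nm read of compound in cell-free MEM (10% FBS). Rose Bengal sodium reference.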

[6] = qHTS assay to test for compound auto fluorescence at 460 nm (blue) in HepG2 cell free culture (AID 720685)
Procedure, shortened: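 Cell-free plates of MEM plus 10% FBS received 23 nL compound or DMSO vehicle; blue-channel (405/460 nm) intensity scored against triamterene as reference fluorophore.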

[7] = qHTS assay to test for compound auto fluorescence at 535 nm (green) in HepG2 cell free culture (AID 720686)
[8] = qHTS assay to test for compound auto fluorescence at 460 nm (blue) in HepG2 cells (AID 720687)
Procedure, shortened: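 Cells (2,000/well in MEM with 10% FBS) attached overnight at 37 C, then were exposed to compound or DMSO for 1 hr at 37 C, 5% CO2. Fluorescence read at Ex/Em 405/460 nm, expressed as triamterene-equivalent signal.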

[9] = biological target: Glucocorticoid receptor (Homo sapiens) (UniProt P04150); assay: qHTS assay to identify small molecule agonists of the glucocorticoid receptor (GR) signaling pathway (AID 720691; active = well fitted activation curve with a large enough effect in the signal ratio in the repeat runs, not every such curve was filed as active; the % refers to the signal ratio)
Procedure, shortened: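 Steps: seed GR-bla HeLa cells, incubate 4 h at 37 C/5% CO2; pin-transfer DMSO-dissolved compounds; incubate 18 h at 37 C; add LiveBLAzer B/G FRET substrate; after 2 h at room temperature, measure fluorescence.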

[10] = biological target: Glucocorticoid receptor (Homo sapiens) (UniProt P04150); assay: qHTS assay to identify small molecule antagonists of the glucocorticoid receptor (GR) signaling pathway (AID 720692; active = well fitted inhibition curve with a large enough effect in the signal ratio in the repeat runs, not every such curve was filed as active; the % refers to the signal ratio; note: potency is the fitted concentration of half-maximal effect)
Procedure, shortened: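 Antagonism was scored as loss of dexamethasone-driven (5 nM final) reporter signal in HeLa cells bearing a glucocorticoid response element–beta-lactamase construct, after 18 h compound exposure at 37 C and 2 h FRET substrate loading.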

[11] = qHTS assay to identify small molecule antagonists of the glucocorticoid receptor (GR) signaling pathway - cell viability counter screen (AID 720693); note: nearly all actives have a fitted effect of over 55% in size
[12] = qHTS assay for identifying genotoxic compounds that show differential cytotoxicity against isogenic chicken DT40 cell lines with known DNA damage response pathways - Rev3 mutant cell line (AID 743014); note: nearly all actives have a fitted effect of over 55% in size; note: potency is the fitted concentration of half-maximal effect
[13] = qHTS assay to identify small molecule antagonists of the androgen receptor (AR) signaling pathway - cell viability counter screen (AID 743033; note: nearly all actives have a fitted effect of over 45% in size)
[14] = qHTS assay to identify small molecule antagonists of the androgen receptor (AR) signaling pathway using the MDA cell line - cell viability counter screen (AID 743041; note: nearly all actives have a fitted effect of over 45% in size)
Procedure, shortened: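 In this qHTS counter assay, fluorescence intensity after CellTiter-Fluor addition indicated viability of MDA-kb2 AR-luc cells given compounds and R1881 for 16 h at 37C.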

[15] = qHTS assay to identify small molecule antagonists of the thyroid receptor (TR) signaling pathway - cell viability counter screen (AID 743064); note: nearly all actives have a fitted effect of over 50% in size; note: potency is the fitted concentration of half-maximal effect
Procedure, shortened: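 Plate GH3.TRE-Luc cells; incubate 4 h at 37 °C; add compound, then T3 to 1 nM final; incubate 23.5 h; add CellTiter-Fluor; incubate 30 min at 37 °C, 5% CO2; read fluorescence.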

[16] = qHTS assay to identify small molecule antagonists of the thyroid receptor (TR) signaling pathway (AID 743065); note: nearly all actives have a fitted effect of over 55% in size; note: potency is the fitted concentration of half-maximal effect
Procedure, shortened: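 GH3.TRE-Luc rat pituitary cells carrying two TR response elements driving luciferase were plated for 4 h, given compound plus 1 nM T3 (final), and incubated 23.5 h at 37 C. ONE-Glo luminescence measured reporter inhibition; CellTiter-Fluor fluorescence tracked cytotoxicity.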

[17] = qHTS assay for identifying genotoxic compounds that show differential cytotoxicity against isogenic chicken DT40 cell lines with known DNA damage response pathways - Rad54/Ku70 mutant cell line (AID 743015); note: nearly all actives have a fitted effect of over 60% in size; note: potency is the fitted concentration of half-maximal effect
[18] = qHTS assay for identifying genotoxic compounds that show differential cytotoxicity against isogenic chicken DT40 cell lines with known DNA damage response pathways - wild type cell line (AID 743012); note: nearly all actives have a fitted effect of over 60% in size; note: potency is the fitted concentration of half-maximal effect
Procedure, shortened: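 Cytotoxicity in repair-proficient parental chicken DT40 cells serves as the comparator for Rad54/Ku70- and Rev3-deficient lines. Cells were exposed to compounds for 40 h at 37 C/5% CO2, and ATP-based luminescence (CellTiter-Glo) measured viability.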
% is set by controls: 0 for no effect and ±100 for the full control effect.

Chain of Glucocorticoid receptor (Homo sapiens) (P04150 whole entry, looked up): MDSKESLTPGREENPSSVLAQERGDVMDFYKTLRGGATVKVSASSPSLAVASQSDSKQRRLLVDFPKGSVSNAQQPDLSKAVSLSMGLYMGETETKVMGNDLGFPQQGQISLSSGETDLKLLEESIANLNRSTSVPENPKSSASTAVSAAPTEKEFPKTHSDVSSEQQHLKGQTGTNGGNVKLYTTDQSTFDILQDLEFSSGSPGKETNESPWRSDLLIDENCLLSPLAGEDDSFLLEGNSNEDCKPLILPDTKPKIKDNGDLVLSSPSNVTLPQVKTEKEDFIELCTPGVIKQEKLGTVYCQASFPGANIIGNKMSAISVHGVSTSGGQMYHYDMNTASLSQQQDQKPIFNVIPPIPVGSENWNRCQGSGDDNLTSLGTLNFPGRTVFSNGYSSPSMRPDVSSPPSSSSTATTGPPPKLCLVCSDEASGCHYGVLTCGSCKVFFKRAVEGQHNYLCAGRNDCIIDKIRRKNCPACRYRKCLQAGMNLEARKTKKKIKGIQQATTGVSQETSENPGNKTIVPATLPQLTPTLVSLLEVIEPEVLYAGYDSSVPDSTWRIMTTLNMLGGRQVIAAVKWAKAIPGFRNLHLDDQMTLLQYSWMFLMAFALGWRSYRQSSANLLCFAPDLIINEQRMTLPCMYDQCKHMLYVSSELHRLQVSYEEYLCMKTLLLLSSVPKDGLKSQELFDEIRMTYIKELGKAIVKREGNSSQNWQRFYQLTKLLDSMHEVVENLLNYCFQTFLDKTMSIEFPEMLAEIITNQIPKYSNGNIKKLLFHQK

CCCCOc1ccc(CC(=O)NO)cc1
active: Potency [12] 12.7 µM
inactive: fluorescence, % of fluorescein [1] 0.0125% [at 18.6 µM] | fluorescence, % of fluorescent control [2] -0.0158% [at 18.6 µM] | activity change [3] 0.0033% [at 18.6 µM] | fluorescence, % of fluorescent control [4] -0.0389% [at 18.6 µM] | fluorescence, % of Rose Bengal [5] -0.259% [at 18.6 µM] | fluorescence, % of fluorescent control [6] 0.0098% [at 18.6 µM] | fluorescence, % of fluorescein control [7] -0.0407% [at 18.6 µM] | fluorescence, % of fluorescent control [8] -0.124% [at 18.6 µM] | Potency [9] | Potency [10] | Potency [11] | Potency [13] | Potency [14] | Potency [15] | Potency [16]

CC(C)(C)C(=O)OCOP(=O)(COCCn1cnc2c(N)ncnc21)OCOC(=O)C(C)(C)C
inactive: outcome [1] | Potency [2] | outcome [3] | outcome [4] | outcome [5] | Potency [6] | outcome [7] | Potency [8] | Potency [9] | Potency [10] | Potency [11] | Potency [13] | Potency [14] | Potency [15]

O=S(=O)(O)c1ccc(O)c2ncccc12
inactive: outcome [1] | Potency [2] | outcome [3] | outcome [4] | outcome [5] | Potency [6] | outcome [7] | Potency [8] | Potency [9] | Potency [10] | Potency [11] | Potency [12] | Potency [17] | Potency [13]

O=C(NN1CCCC1)NS(=O)(=O)c1ccc(Cl)cc1
inactive: outcome [1] | Potency [2] | outcome [3] | outcome [4] | outcome [5] | Potency [6] | outcome [7] | Potency [8] | Potency [9] | Potency [10] | Potency [11] | Potency [18] | Potency [12] | Potency [17] | Potency [14] | Potency [15] | Potency [16]

O=C(O)Cn1c(C(=O)Nc2nc(-c3ccccc3Cl)cs2)cc2ccccc21
inactive: outcome [1] | Potency [2] | outcome [3] | outcome [4] | outcome [5] | Potency [6] | outcome [7] | Potency [8] | Potency [9] | Potency [10] | Potency [11] | Potency [18] | Potency [17] | Potency [14]
active: Potency [16] 26.6 µM

O=C(O)C1CCC(C(=O)O)CC1 (configuration not stated)
inactive: outcome [1] | Potency [2] | outcome [3] | outcome [4] | outcome [5] | Potency [6] | outcome [7] | Potency [8] | Potency [9] | Potency [10] | Potency [11] | Potency [15]
active: Potency [12] 60.9 µM | Potency [17] 68.4 µM

CN1CCC(=C2c3ccccc3CCc3sccc32)CC1
active: Potency [18] 6.68 µM | Potency [12] 15 µM | Potency [17] 11.9 µM | Potency [15] 21.1 µM | Potency [16] 26.6 µM
inactive: outcome [1] | Potency [2] | outcome [3] | outcome [4] | outcome [5] | Potency [6] | outcome [7] | Potency [8] | Potency [9] | Potency [11] | Potency [13]

O=C(O)Cc1cc(I)c(Oc2ccc(O)c(I)c2)c(I)c1
inactive: outcome [1] | Potency [2] | outcome [3] | outcome [4] | outcome [5] | Potency [6] | outcome [7] | Potency [8] | Potency [9] | Potency [18] | Potency [12] | Potency [13] | Potency [14] | Potency [15]
inactive and 54.5 µM (active): Potency [17]
active: Potency [10] 9.1 µM and 3.47 µM
